From PubChem BioAssay (NCI)
About 83,000 compounds went through this panel and 20% of them were active in at least one assay; those are over-represented in the sample as a whole.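 Each cell line was grown in a 96-well plate and treated with one concentration of compound for 48 hours. Values below 10 were considered active.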 Unmarked numbers belong to inactive results. Activity calls are given as the source filed them.

What was measured:
Test in all cases: NCI-60 one-dose screen, 48 h (100 = growth as untreated, 0 = no growth, -100 = all killed)
Details in all cases: 10 µM unless noted
[1] = test system: SR leukemia
[2] = test system: RPMI-8226 leukemia
[3] = test system: OVCAR-8 ovarian
[4] = test system: OVCAR-5 ovarian
[5] = test system: OVCAR-4 ovarian
[6] = test system: SK-OV-3 ovarian
[7] = test system: IGROV1 ovarian
[8] = test system: OVCAR-3 ovarian
[9] = test system: HS 578T breast
[10] = test system: NCI/ADR-RES ovarian
[11] = test system: T-47D breast
[12] = test system: BT-549 breast
[13] = test system: MDA-MB-435 melanoma
[14] = test system: SW-620 colon
[15] = test system: MCF7 breast
[16] = test system: HCT-116 colon
[17] = test system: HCC-2998 colon
[18] = test system: KM12 colon

**Q.** Which results are given for `CCNCCNc1cc(-c2ccc(C(F)(F)F)cc2)c(C#N)c2nc3ccccc3n12`?
**A.** growth [1]: -47.6% (active); growth [2]: -38.8% (active); growth [3]: -47.2% (active); growth [4]: -61.9% (active); growth [5]: -61.8% (active); growth [6]: -94.1% (active); growth [7]: -78.5% (active); growth [8]: -88.3% (active); growth [9]: -46.3% (active); growth [10]: -49.7% (active); growth [11]: -59.4% (active); growth [12]: -73.9% (active); growth [13]: -96.9% (active); growth [14]: -73.7% (active); growth [15]: -71.6% (active); growth [16]: -95.4% (active); growth [17]: -99.6% (active); growth [18]: -85.1% (active)

**Q.** With `COc1ccc(C/C(C)=C(/c2ccc(OCCN(C)C)cc2)c2ccc(OC(=O)NCc3ccccc3)cc2)cc1` as the molecule, how does the growth [1] read?
**A.** -46% (active)

**Q.** What about the growth [2] of the same molecule?
**A.** 32.9%

**Q.** What about the growth [3] of the same molecule?
**A.** 77.4%

**Q.** And the growth [4]?
**A.** 92%

**Q.** And the growth [5]?
**A.** 78.4%

**Q.** And the growth [6]?
**A.** 81.4%

**Q.** What about the growth [7] of the same molecule?
**A.** 85.3%

**Q.** And the growth [8]?
**A.** 63.9%

**Q.** And the growth [9]?
**A.** 56.2%

**Q.** What about the growth [10] of the same molecule?
**A.** 77.2%

**Q.** What about the growth [11] of the same molecule?
**A.** 51.7%

**Q.** What about the growth [12] of the same molecule?
**A.** 82.5%

**Q.** And the growth [13]?
**A.** 74.4%

**Q.** And the growth [14]?
**A.** 61.5%

**Q.** What about the growth [15] of the same molecule?
**A.** 21.2%

**Q.** What about the growth [16] of the same molecule?
**A.** 52.1%

**Q.** What about the growth [17] of the same molecule?
**A.** 66.6%

**Q.** What about the growth [18] of the same molecule?
**A.** 72.6%

**Q.** With `O=C(NNC(=O)c1ccc(NC(=O)c2ccccn2)cc1)Nc1ccc([N+](=O)[O-])cc1` as the molecule, how does the growth [1] read?
**A.** 109%

**Q.** What about the growth [2] of the same molecule?
**A.** 106%

**Q.** What about the growth [3] of the same molecule?
**A.** 104%

**Q.** What about the growth [4] of the same molecule?
**A.** 92.4%

**Q.** What about the growth [5] of the same molecule?
**A.** 108%

**Q.** And the growth [6]?
**A.** 106%

**Q.** And the growth [7]?
**A.** 88.5%

**Q.** What about the growth [8] of the same molecule?
**A.** 109%

**Q.** What about the growth [9] of the same molecule?
**A.** 75.6%

**Q.** And the growth [10]?
**A.** 106%

**Q.** What about the growth [11] of the same molecule?
**A.** 99.2%

**Q.** And the growth [12]?
**A.** 94.6%

**Q.** What about the growth [13] of the same molecule?
**A.** 106%

**Q.** What about the growth [14] of the same molecule?
**A.** 104%

**Q.** What about the growth [15] of the same molecule?
**A.** 95.7%

**Q.** What about the growth [16] of the same molecule?
**A.** 101%

**Q.** And the growth [17]?
**A.** 109%

**Q.** And the growth [18]?
**A.** 108%

**Q.** Which results are given for `CCCCCN1C(=O)/C(=c2\sc3n(c2=O)C2C(NN=3)N(CC)C(=O)N2CC)c2ccccc21` (configuration not stated)?
**A.** growth [1]: 1.69% (active); growth [2]: 8.52% (active); growth [3]: -53.2% (active); growth [4]: -4.09% (active); growth [5]: -56.7% (active); growth [6]: 13.3%; growth [7]: 2.27% (active); growth [8]: -74.5% (active); growth [9]: -17.6% (active); growth [10]: -11.1% (active); growth [11]: 23.3%; growth [12]: 19.5%; growth [13]: -60.1% (active); growth [14]: -42.1% (active); growth [15]: 12%; growth [16]: -72.1% (active); growth [17]: -17.1% (active); growth [18]: -52.9% (active)

**Q.** How did the growth [1] turn out when `Cc1ccc(Nn2c(SCC(=O)Nc3nc(-c4ccccc4)cs3)nc(C)c2C)cc1` was run?
**A.** 72.6%

**Q.** And the growth [2]?
**A.** 55.8%

**Q.** What about the growth [3] of the same molecule?
**A.** 55.5%

**Q.** And the growth [4]?
**A.** 81.8%

**Q.** And the growth [5]?
**A.** 32%

**Q.** What about the growth [6] of the same molecule?
**A.** 64.1%

**Q.** What about the growth [7] of the same molecule?
**A.** 86%

**Q.** What about the growth [8] of the same molecule?
**A.** 78.5%

**Q.** And the growth [9]?
**A.** 106%

**Q.** What about the growth [10] of the same molecule?
**A.** 34.4%

**Q.** And the growth [11]?
**A.** -2.45% (active)

**Q.** And the growth [12]?
**A.** 63.5%

**Q.** And the growth [13]?
**A.** 76.7%

**Q.** What about the growth [14] of the same molecule?
**A.** 98.8%

**Q.** What about the growth [15] of the same molecule?
**A.** 28.5%

**Q.** What about the growth [16] of the same molecule?
**A.** 40.2%

**Q.** What about the growth [17] of the same molecule?
**A.** 92%

**Q.** And the growth [18]?
**A.** 82.9%

**Q.** How did the growth [1] turn out when `CCCCNC(=O)Oc1ccc(/C(=C(/C)Cc2ccc(OC)cc2)c2ccc(OCCN3CCCC3)cc2)cc1` was run?
**A.** -54.1% (active)

**Q.** What about the growth [2] of the same molecule?
**A.** 1.62% (active)

**Q.** What about the growth [3] of the same molecule?
**A.** 69.6%

**Q.** What about the growth [4] of the same molecule?
**A.** 86%

**Q.** And the growth [5]?
**A.** 68.9%

**Q.** And the growth [6]?
**A.** 89.1%

**Q.** What about the growth [7] of the same molecule?
**A.** 85.5%

**Q.** What about the growth [8] of the same molecule?
**A.** 56.1%

**Q.** And the growth [9]?
**A.** 50.4%

**Q.** What about the growth [10] of the same molecule?
**A.** 81.5%

**Q.** What about the growth [11] of the same molecule?
**A.** 32.4%

**Q.** What about the growth [12] of the same molecule?
**A.** 73.8%

**Q.** And the growth [13]?
**A.** 55.8%

**Q.** And the growth [14]?
**A.** 72.7%

**Q.** What about the growth [15] of the same molecule?
**A.** 17.7%

**Q.** And the growth [16]?
**A.** 39.3%

**Q.** And the growth [17]?
**A.** 64.7%

**Q.** And the growth [18]?
**A.** 55.3%

**Q.** What does the source list for `N#Cc1c(-c2ccccc2)[nH]c2ncc(-c3ccccc3)n2c1=O`?
**A.** growth [1]: 89.8%; growth [2]: 106%; growth [3]: 95.6%; growth [4]: 109%; growth [5]: 96.2%; growth [6]: 76.6%; growth [7]: 50.7%; growth [8]: 86%; growth [9]: 88.6%; growth [10]: 91.2%; growth [11]: 71.9%; growth [12]: 89.1%; growth [13]: 102%; growth [14]: 101%; growth [15]: 71.3%; growth [16]: 87%; growth [17]: 83.3%; growth [18]: 89.8%

**Q.** How did the growth [1] turn out when `O=C1Nc2ccccc2/C1=C/c1cccn1CCCCn1c2ccccc2c(=O)c2ccccc21` was run?
**A.** 80.1%

**Q.** And the growth [2]?
**A.** 33.5%

**Q.** And the growth [3]?
**A.** 58.8%

**Q.** And the growth [4]?
**A.** 77.9%

**Q.** And the growth [5]?
**A.** 65.8%

**Q.** And the growth [6]?
**A.** 94.6%

**Q.** What about the growth [7] of the same molecule?
**A.** 77.3%

**Q.** What about the growth [8] of the same molecule?
**A.** 86.7%

**Q.** And the growth [9]?
**A.** 86.3%

**Q.** What about the growth [10] of the same molecule?
**A.** 73.9%

**Q.** What about the growth [11] of the same molecule?
**A.** 5.03% (active)

**Q.** What about the growth [12] of the same molecule?
**A.** 74.5%

**Q.** What about the growth [13] of the same molecule?
**A.** 92.7%

**Q.** What about the growth [14] of the same molecule?
**A.** 98.8%

**Q.** And the growth [15]?
**A.** 3.81% (active)

**Q.** And the growth [16]?
**A.** 74.2%

**Q.** And the growth [17]?
**A.** 40.5%

**Q.** And the growth [18]?
**A.** 13%

**Q.** How did the growth [1] turn out when `O=C(CN1C(=O)NC2NC(=O)NC21)N/N=C/c1ccccc1[N+](=O)[O-]` (configuration not stated) was run?
**A.** 110%

**Q.** And the growth [2]?
**A.** 109%

**Q.** And the growth [3]?
**A.** 104%

**Q.** And the growth [4]?
**A.** 108%

**Q.** And the growth [5]?
**A.** 99.6%

**Q.** What about the growth [6] of the same molecule?
**A.** 104%

**Q.** And the growth [7]?
**A.** 107%

**Q.** And the growth [8]?
**A.** 123%

**Q.** And the growth [9]?
**A.** 107%

**Q.** What about the growth [10] of the same molecule?
**A.** 105%

**Q.** What about the growth [11] of the same molecule?
**A.** 104%

**Q.** And the growth [12]?
**A.** 97.9%

**Q.** What about the growth [13] of the same molecule?
**A.** 104%

**Q.** What about the growth [14] of the same molecule?
**A.** 105%

**Q.** What about the growth [15] of the same molecule?
**A.** 85.1%

**Q.** What about the growth [16] of the same molecule?
**A.** 107%

**Q.** And the growth [17]?
**A.** 118%

**Q.** What about the growth [18] of the same molecule?
**A.** 104%
